Measured values reported in PubChem BioAssay (NCI).
Compounds without any hit were thinned out: in the full panel of roughly 79,000, 15% have a hit. Active and inactive are the calls of the source. No stated cut-off is given here; in the data, active means growth inhibition above about 70%; inactive means the rest.

experiment: NCI Yeast Anticancer Drug Screen. Data for the mec2-1 strain (AID 157); conditions: S. cerevisiae mec2-1 strain, at 50.0 µM, stronger effect = higher value
Summary of the method: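 mec2-1 yeast strain, carrying an alteration in DNA damage repair or cell cycle control, was exposed to compounds; growth inhibition was measured relative to vehicle-treated controls.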

Row | Compound | growth inhibition
1 | CC(C)(C)C1CCC2c3c([nH]c4ccccc34)C3C(=O)N(c4ccccc4[N+](=O)[O-])C(=O)C3C2C1 (centres undefined) | -24.1% (inactive)
2 | Clc1ccccc1C(N1CCCCC1)N1CCCCC1 | 13.2% (inactive)
3 | CC(=O)Nc1ccc(S(=O)(=O)SC(F)(F)F)cc1 | 7.25% (inactive)
4 | CCCCCCCCCCCCCCCOc1cc(OC)ccc1-c1nnc(SC)s1 | -15.6% (inactive)
5 | CCOC(=O)Oc1ccc(C(=O)NCCC(C)C)cc1OCC | -10.3% (inactive)
6 | c1ccc(C(N2CCNCC2)N2CCNCC2)cc1 | 8% (inactive)
7 | CCCC(=O)Nc1cn(COC)c(C(=O)N2C[C@H]3C[C@@]34C2=CC(=O)c2[nH]cc(C)c24)n1 | 22.1% (inactive)
8 | O=C(O)c1ccccc1C(=O)c1ccc(Br)cc1 | -20.7% (inactive)
9 | C=C1CC[N+]2(CCCCCC)CCCC12 (centres undefined) | 27.4% (inactive)
10 | COc1ccc2ncc(COC(=O)NC3CCCCC3)c(COC(=O)NC3CCCCC3)c2c1 | -2.1% (inactive)
11 | BrCCCOc1ccccc1 | -32.8% (inactive)
12 | CCN(CC)C(=O)c1cccc2c1OCO2 | 13.6% (inactive)
13 | CC(=O)Oc1ccccc1Cl | 31.5% (inactive)
14 | O=C(O)c1ccc(O)cc1 | 44.7% (inactive)
15 | CCOC(=O)NC(=O)c1cn(C2OC(CO)C(O)C2O)c(=O)[nH]c1=O (centres undefined) | -18.6% (inactive)
16 | CCNC(=S)OC1CCC2(C)C(=CCC3C2CCC2(C)C(C(C)CCC(CC)C(C)C)CCC32)C1 (centres undefined) | 6.6% (inactive)
17 | O=C(O)CCC(C(=O)O)N(Cc1ccccc1)Cc1ccccc1 (centres undefined) | -0.4% (inactive)
18 | Fc1ccc(-c2nc3ccccc3[nH]2)cc1 | 23.9% (inactive)
19 | Cc1ccc(S(=O)(=O)NCCN)cc1 | 11.2% (inactive)
20 | N/C(=N\c1nc(N)cc(N)n1)Nc1ccc(S(N)(=O)=O)cc1 | 4.25% (inactive)
21 | O=C(O)CNC(=O)OCc1ccccc1 | -16.4% (inactive)
22 | CCCOC(=O)O[C@H]1CC[C@@]2(C)C(=CC[C@H]3[C@@H]4CC[C@H]([C@H](C)CCCC(C)C)[C@@]4(C)CC[C@@H]32)C1 | -31% (inactive)
23 | c1ccc(-c2cc3nc4ccccc4nc3o2)cc1 | -10.6% (inactive)
24 | N#Cc1nc(-c2ccco2)oc1N | 1.85% (inactive)
25 | O=c1c2c3c(sc2nc2n1N=CN(c1ccc(Cl)cc1)C2)CCCC3 | 6% (inactive)
26 | Cc1cc2c(c(N)c1C)C(=O)c1ccccc1C2=O | 11.4% (inactive)
27 | COC1=CC(=O)N(C)C(O)C1(C#N)OC1OC(CO)C(O)C(O)C1O (centres undefined) | -12.8% (inactive)
28 | CC(=O)N1C(NN(C)C)CCN1c1ccccc1 (centres undefined) | -28.9% (inactive)
29 | O=S1(=O)CC(N2CCCCC2)C2=C(O1)c1ccccc1N(c1ccccc1)C2 (centres undefined) | -16.9% (inactive)
